Among all 340,000 compounds or so, about 1,400 (0.41%) were called active. Where a call stands in place of a potency, no number is given. Another 4% or so got no clear call; they are omitted. This is one part of a sample in which actives are shown more often than they occur. The call rests on the fitted dose curve; cell line not stated here.
Assay: qHTS for Antagonists of gsp, the Etiologic Mutation Responsible for Fibrous Dysplasia/McCune-Albright Syndrome: qHTS; further: nearly all actives have a fitted effect of over 65% in size
Details: gsp-mutant cells, cAMP HTRF, 30 min; series mostly up to 76.9 µM
In short: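 HTRF cAMP measurement after 30 min RT detection following 30 min, 37C compound treatment alongside […] (added as 300 uM solution) in G418-selected cells seeded at 2000/well and grown 16–24 h.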
Potency means the concentration at half of the fitted maximal effect.

| Structure (SMILES) | Potency |
| --- | --- |
| CC(=O)NCC(=O)NC1CCCc2c1cnn2-c1ccccc1F (centres undefined) | inactive |
| CCn1c(=O)c(C(=O)NCc2ccc3c(c2)OCO3)c(O)c2ccccc21 | inactive |
| COc1ccc(/C=C/C(=O)N2CCCC2)cc1OC | inactive |
| Cc1nnc(NC(=O)c2ccc3nccnc3c2)s1 | inactive |
| S=C(Nc1ccccc1)Nc1ccc2ccccc2c1 | inactive |
| NS(=O)(=O)c1cccc(NC(=O)CSc2nc3ccccc3n2-c2ccccc2)c1 | 28.2 µM (active) |
| CCOC(=O)c1ccc2[nH]c(C)c(CN3CCN(C)CC3)c(=O)c2c1 | inactive |
| N#Cc1c(-c2ccccc2)nc(SCc2cccc(C(F)(F)F)c2)[nH]c1=O | 50.1 µM (active) |
| Cc1nc(Nc2ccccc2C)c2cnn(C)c2n1 | inactive |
| O=C(Nc1nnc(S(=O)(=O)N2CCCCCC2)s1)c1cccc(Br)c1 | 28.2 µM (active) |
| N#CC1=C(N)Oc2cc(N)ccc2C1c1ccccc1 (centres undefined) | inactive |
| COc1ccc(-c2ccc3c(c2)C2CC3CCN2CCC#N)cc1 (centres undefined) | inactive |
| CCCCN(C(=O)c1cccc(N2C(=O)c3ccccc3C2=O)c1)c1c(N)n(CCCC)c(=O)[nH]c1=O | inactive |
| CC(=O)N1CCCc2cc(S(=O)(=O)N3CCCC(C(=O)N4CCN(c5cccc(Cl)c5)CC4)C3)ccc21 (centres undefined) | 28.2 µM (active) |
| Cc1ccc2c(O)c(Cc3ccccc3)c(=O)[nH]c2n1 | inactive |
| COc1ccc(C(=O)OCC(=O)c2ccc(C)c(S(=O)(=O)N3CCOCC3)c2)cc1OC | 28.2 µM (active) |
| O=c1[nH]n(-c2ccc([N+](=O)[O-])cc2)c(=O)c2ccccc12 | inactive |
| Cc1ccc(/C=C2/SC(=S)N(CCC(=O)NCCCN3CCOCC3)C2=O)cc1 | inactive |
| O=S(=O)(c1ccc(NC(=S)NN=C(C2CC2)C2CC2)cc1)N1CCOCC1 | inactive |
| CN(C)/N=C/c1cc(Cl)cc([N+](=O)[O-])c1O | inactive |
| c1ccc(CCc2ccccn2)cc1 | inactive |
| Cc1ccc(C2=Nc3c(ccc4ccccc34)C(c3ccncc3)=NN2)cc1 | 31.6 µM (active) |
| CC1CCCCC1NCC(=O)Nc1ccccc1C(=O)Nc1ccccc1 (centres undefined) | inactive |
| COc1ccc(S(=O)(=O)N2C[C@H]3CON(C)[C@H]3C[C@H]2c2cccc(Br)c2)cc1 | inactive |
| COc1cc(/C=C/c2ccc(/C=C/c3cc(OC)c(OC)c(OC)c3)cc2)cc(OC)c1OC | inactive |

| Structure (SMILES) | Potency |
| --- | --- |
| c1ccc(CNc2ncnc3[nH]ncc23)cc1 | inactive |
| CC(=O)c1c(C)[nH]c(C(=O)COC(=O)c2cccc(S(=O)(=O)N(C)c3ccccc3)c2)c1C | 31.6 µM (active) |
| COc1ccc(/C=C2\SC(=O)N(CCC(=O)NC3CCS(=O)(=O)C3)C2=O)cc1 (centres undefined) | inactive |
| CSc1nnc(NC(=O)c2nc(S(=O)(=O)Cc3ccc(C)cc3)ncc2Cl)s1 | 15.8 µM (active) |
| COc1ccc(CNCCCNCc2ccc(OC)c(OC)c2)cc1OC | inactive |
| CC(=O)N1CCc2ccc(N)cc21 | inactive |
| Cc1ccc2oc(=O)ccc2c1 | inactive |
| COc1ccc(-n2cnnc2SCC(=O)Nc2cccc(S(N)(=O)=O)c2)cc1 | inactive |
| O=C(COC(=O)c1ccccc1)Nc1cccc(S(=O)(=O)N2CCOCC2)c1 | inactive |
| Cc1ccc(NC(=O)Nc2cccnc2)cc1 | inactive |
| COc1ccc(-c2onc(C)c2-c2ccc3c(c2)OCCO3)c(O)c1 | inactive |
| O=C(COC(=O)c1ccc(O)cc1O)NC(=O)c1ccccc1 | inactive |
| CN(CCO)S(=O)(=O)c1ccc2c(c1)C(=O)c1cc(S(=O)(=O)N(C)CCO)ccc1-2 | 8.91 µM (active) |
| Cc1cccc(NC(=O)c2nc(S(=O)(=O)Cc3ccccc3)ncc2Cl)c1 | inactive |
| O=C(NCCc1ccccc1)c1cccc(NC(=O)c2ccccc2)c1 | inactive |
| S=c1[nH]nc(-c2ccncc2)n1/N=C/c1ccccc1Cl | inactive |
| COc1cccc(C=CC(=O)C=CC=Cc2ccccc2)c1 | inactive |
| O=C(CN1CCCCCC1)Nc1ccc(Br)cc1[N+](=O)[O-] | inactive |
| CSc1ncc(Cl)c(C(=O)Nc2cc(C)ccc2C)n1 | inactive |
| CCOc1ccc(NC(=O)c2nc(SCC)ncc2Cl)cc1 | inactive |
| Cc1c(NS(=O)(=O)c2cccc(C(=O)Nc3ccc(SC(F)F)cc3)c2)c(=O)n(-c2ccccc2)n1C | inactive |
| COc1ccc(/C=N/Nc2cc(N3CCOCC3)nc(C)n2)c(OC)c1 | 35.5 µM (active) |
| Cc1cccc(NC(=O)CSc2nnc(-c3ccco3)o2)c1 | inactive |
| Cc1ccccc1OCC(=O)Nc1ccc(S(=O)(=O)N2CCOCC2)cc1 | inactive |
| O=C1C(Cl)=C(Oc2ccccc2)C(=O)c2ccccc21 | 39.8 µM (active) |

| Structure (SMILES) | Potency |
| --- | --- |
| O=C(NNC(=O)c1ccc2ccccc2c1)c1ccc(Cl)cc1 | inactive |
| COc1ccc(-c2nn(-c3ccccc3)cc2/C=C2/SC(=S)N(CCCC(=O)O)C2=O)c(C)c1 | 31.6 µM (active) |
| CNN/C(N=Cc1ccc([N+](=O)[O-])s1)=N\S(=O)(=O)c1cc(C)c(Cl)cc1SCc1ccccc1 | inactive |
| COc1ccc(NC(=O)N2CCCC(c3nc(-c4ccc(F)cc4)no3)C2)cc1 (centres undefined) | inactive |
| CC(C)(C)S(=O)(=O)N1Cc2cc(CO)cc(CCO)c2[C@H]1CCO | inactive |
| O=C(CCCCCCCC(=O)N1CCCCC1)N1CCCCC1 | inactive |
| C=C(C)C(=O)Nc1cccc(C(C)=O)c1 | inactive |
| Cc1nn(Cc2ccc(F)cc2)c(C)c1NC(=O)c1cccnc1Cl | inactive |
| O=C(OCCOc1ccccc1F)c1cc(S(=O)(=O)N2CCOCC2)ccc1F | inactive |
| C=CCCC(=O)N1C[C@H]2CON(C)[C@H]2C[C@H]1c1cccc(Nc2ccccc2)c1 | inactive |
| Cn1c(=O)[nH]c2c(c(C(=O)O)nn2C)c1=O | inactive |
| N#Cc1c(-c2ccccc2)nc(SCc2ccc([N+](=O)[O-])cc2)[nH]c1=O | inactive |
| CC(=O)OC1CCC2C3CCC4=C(CC(F)C(=O)C4)C3CCC12C (centres undefined) | inactive |
| CC(=O)Nc1ccc(C(=O)Nc2cc(S(=O)(=O)N3CCOCC3)ccc2N2CCOCC2)cc1 | inactive |
| Cc1ccc(C(=O)O)c(NC=O)c1OCc1ccccc1 | inactive |
| COC(=O)CC(CC(=O)OC)n1cccc1 | inactive |
| Cc1ccc(C)c(S(=O)(=O)N(C)c2ccc(OC(=O)C3CCN(C(=O)c4ccc(F)cc4)CC3)cc2)c1 | inactive |
| O=C1CC(c2ccccc2)C(=O)N2C(=O)CC(c3ccccc3)C(=O)N12 (centres undefined) | inactive |
| COc1ccc(/C=N/NC(=O)Nc2ccc3nsnc3c2)c(OC)c1 | inactive |
| O=C(Nc1cccc(Br)c1)C1CC(=O)N(C2CCCC2)C1 (centres undefined) | inactive |
| Cc1ccc(S(=O)(=O)CC(=O)Nc2nnc(C)s2)cc1 | inactive |
| Cc1cc(C(=O)NC2CCCc3c2cnn3-c2cccc(C)c2C)c(C)o1 (centres undefined) | inactive |
| CC(=O)Nc1ccc(NC(=O)CSc2nnc(C3CC3)n2-c2ccccc2)cc1 | inactive |
| CC(=O)c1c(C)[nH]c(C(=O)COC(=O)c2cccs2)c1C | inactive |
| O=C(CCN1C(=O)/C(=C/c2cccs2)SC1=S)NNC(=O)c1cccc(O)c1 | 31.6 µM (active) |

| Structure (SMILES) | Potency |
| --- | --- |
| COc1ccc(S(=O)(=O)N(C)C[C@@H]2Oc3ccc(NC(=O)Nc4c(C)noc4C)cc3C(=O)N([C@H](C)CO)C[C@@H]2C)cc1 | 7.94 µM (active) |
| O=C1NC(c2ccccc2)Cc2ccncc21 (centres undefined) | inactive |
| CN(C)C(=S)N=c1ssc(=S)n1Cc1ccco1 | inactive |
| O=C(O)c1ccc(NN=CC2=C(N3CCOCC3)/C(=C/c3ccccc3)CC2)cc1 | 10 µM (active) |
| C(#CCN1CCOCC1)CCCN1CCOCC1 | inactive |
| COc1ccc(-c2nnc(SCC(=O)Nc3cccnc3Cl)n2C)cc1 | inactive |
| CCc1nc(C)cn1S(=O)(=O)c1cc(OC)c(C)cc1C | 31.6 µM (active) |
| CCc1c(Nc2ccccc2Cl)nc(N)[nH]c1=O | inactive |
| O=C(NC1=CC(=O)c2ccccc2C1=O)c1ccccc1 | inactive |
| Cc1ccccc1OCC(=O)Nc1ccc(N2CCN(C(=O)C(C)C)CC2)c(Cl)c1 | 31.6 µM (active) |
| Cc1ccnc(NS(=O)(=O)c2ccc(NC(=O)c3oc4ccccc4c3C)cc2)n1 | inactive |
| COCCSc1nnc(NC(=O)CCS(=O)(=O)Cc2ccccc2)s1 | inactive |
| Cc1nn(Cc2ccc(F)cc2)c(C)c1NC(=O)c1noc2c1CCc1ccccc1-2 | 35.5 µM (active) |
| O=C(O)c1ccccc1NC(=O)c1ccccc1-c1ccccc1C(=O)O | inactive |
| COc1ccc(/C=C/C(=O)OCC(=O)N2CCN(S(=O)(=O)c3ccc(C)cc3C)CC2)cc1OC | inactive |
| O=C(/C=C/c1ccc(Cl)cc1Cl)c1cccnc1 | inactive |
| CCN(C(=O)C1CCCN(c2nc(-c3ccc(OC)cc3)no2)C1)c1ccc(OC)cc1 (centres undefined) | 35.5 µM (active) |
| O=C(OC12CC3CC(CC(C3)C1)C2)c1ccc(NCc2cc(O)ccc2O)cc1 | inactive |
| O=C(O)c1ccccc1/C=N/Nc1ccc(S(=O)(=O)Nc2ccc(Cl)cc2)cc1[N+](=O)[O-] | inactive |
| O=C(NCC1(N2CCCCC2)CCCCC1)c1cccc(S(=O)(=O)Nc2ccccc2Cl)c1 | inactive |
| COc1cccc(C(=O)OCC(=O)c2[nH]c(C)c(C(C)=O)c2C)c1 | inactive |
| NC1=NOC(=O)C1C1CCCCC1 (centres undefined) | inactive |
| Cc1cccc(CS(=O)(=O)c2ncc(Cl)c(C(=O)Nc3ccc(F)cc3)n2)c1 | 50.1 µM (active) |
| COc1ccc(Cn2cc(CN3CCS(=O)(=O)N(Cc4ccc(-c5cccc(Cl)c5)cc4)C(C)C3=O)nn2)cc1 (centres undefined) | inactive |
